Assay outcomes as filed in PubChem BioAssay.
The list is not random: actives were taken first. Their share in the collection is about 4%.
TROY signal inh: blocks TROY-dependent signaling in reporter cells | Q293 LMP1-TROYcd NF-kB luciferase reporter, 4 h | inhibition, % at 10 µM | actives 0.98% (n = 360,000);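 active = compounds whose plate-normalised and pattern-corrected inhibition of the luciferase reporter signal at the single screening dose is 50% or more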
HIF-2a inh: HIF-2a inhibition. 786-0 RCC cells HIF-2a reporter, luciferase luminescence, overnight. inhibition, % at 18.8 µM. actives 0.72% (n = 360,000);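 active = inhibition of the luminescence signal of 40% or more relative to plate controls, in a single-dose primary screen at 18.75 µM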
TWEAK-Fn14 inh: blocks TWEAK-Fn14 interaction in a reporter cell assay; inhibition, % at 10 µM; actives 2% (n = 360,000); TWEAK-stimulated Fn14 reporter cells, luciferase luminescence, 8 h; in the data active = inhibition above about 50%
CF NFkB block: inhibitors of cystic fibrosis induced NF-kB | KKLEB NF-kB-GFP reporter, PAF-induced, GFP fluorescence overnight | actives 0.86% (n = 360,000) | AID 588850 | inhibition, % at 5 µM;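 active = at least 50% inhibition at 5 µM, scaled per plate between neutral and stimulator controls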;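 note: PAF is a Pseudomonas aeruginosa culture filtrate used as stimulus; plate controls were PAF-stimulated DMSO wells for no effect and unstimulated DMSO wells for full effect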
Peg3 prom inh: reduces Peg3 promoter-driven luciferase expression in HeLa | actives 1.7% (n = 360,000) | AID 588405 | inhibition, % at 20 µM | HeLa PEG-Prom luciferase reporter, luminescence, overnight;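 active = inhibition of at least 50% at 20 µM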
KKLEB cytotox: reduces viability of KKLEB cystic fibrosis airway cells | KKLEB CF airway cells viability, ATPlite luminescence, overnight; stronger effect = lower value; cells stimulated with P. aeruginosa culture filtrate | activity change (cytotoxicity), % at 5 µM | AID 602141 | actives 0.36% (n = 360,000);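 active = corrected activity change at or below -50% at 5 µM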
Active calls of the source: *; · = no result given.

SMILES	TROY signal inh	HIF-2a inh	TWEAK-Fn14 inh	CF NFkB block	Peg3 prom inh	KKLEB cytotox
COc1ccc(F)cc1-c1cc(C(=O)NCc2cc(C(F)(F)F)cc(C(F)(F)F)c2)[nH]n1	29	2	8	-30	1	6
N#C/C(=C\c1coc2ccc(O)cc2c1=O)C(=O)Nc1nc2ccccc2s1	52*	-53	73*	-57	-62	-28
Cc1cc(C)c(OCCCCNCc2ccccc2)c(Cl)c1	0	20	-70	6	53*	-6
N=c1c(C(=O)NC2CCCCC2)cc2c(=O)n3ccccc3nc2n1Cc1ccccc1	-8	5	-19	13	18	-14
CCCN1CCC(C)(C(=O)Nc2ccccc2Oc2ccccc2)C1 (configuration not stated)	-8	11	1	17	3	-20
CC1(C)CC(=O)c2cc(C(=O)NCc3ccco3)c(=O)n(-c3ccccc3)c2C1	·	5	83*	15	16	-6
CCc1ccc2c(c1)C1(NN=C(c3ccc(C)cc3)S1)C(=O)N2 (configuration not stated)	-24	89*	-28	2	48	-12
COc1ccccc1OCC(=O)N/N=C/c1c(O)ccc2ccccc12	29	3	11	-6	63*	-12
Cc1ccnc(Nc2nc(-c3ccc(Cl)cc3)cs2)c1	-4	-278	28	-2	-272	6
O=C(/C=C/c1ccco1)Nc1scc(-c2ccccc2)c1C(=O)O	15	-87	67*	1	-116	-4
O=C(NNC(=O)C12CC3CC(CC(C3)C1)C2)c1ccccn1	-11	0	-79	23	60*	-9
CN(C)c1nc(Nc2ccccc2)nc(N(C)C)n1	-43	-14	-11	9	1	-2
O=C(CCl)N1c2ccccc2SCC1c1ccccc1 (configuration not stated)	11	27	8	9	68*	10
Nc1nc2ccc(OC(F)(F)F)cc2s1	-39	-184	-16	12	-169	-56*
CC(C)CC(=O)Nc1ncc([N+](=O)[O-])s1	-7	-33	15	-3	17	5
O=C(Nc1ncc([N+](=O)[O-])s1)c1cccc([N+](=O)[O-])c1	-14	-40	93*	45	-42	-25
Cc1cc(CC(C)C)n(-c2nc3ccccc3c(=O)n2OCC(N)=O)n1	53*	-106	32	-7	-119	-8
Nc1nc(=S)c2ncn([C@@H]3O[C@H](CO)[C@@H](O)[C@H]3O)c2[nH]1	15	6	13	-10	62*	15
CCc1cc2c(=O)c(-c3nc4ccccc4[nH]3)coc2c(CN2CCCCC2C)c1O (configuration not stated)	17	-5	17	7	12	-14
Cc1ccc2nc(NC(=O)C3CCN(S(=O)(=O)c4cc([N+](=O)[O-])ccc4Cl)CC3)sc2c1	29	-81	83*	4	-32	6
CO/N=C/NC(=O)N1OC[C@@H]2COc3ccc4ccccc4c3[C@@H]21	11	17	-9	9	13	4
COc1ccc(O)c(/C=N/Nc2nc(C)cc(-c3ccccc3)n2)c1	-9	-114	-17	-42	-4	4
CCN(CC)Cc1c(O)ccc2c(-c3ccccc3)cc(=O)oc12	-14	17	-6	20	0	-3
CN(CC(=O)Nc1ccc(F)c(F)c1F)C(=O)c1n[nH]c(=O)c2ccccc12	11	14	4	10	2	2
CCOc1ccc(OCC(O)CNC2CCN(Cc3ccccc3)CC2)cc1 (configuration not stated)	3	16	-32	11	10	-7
SMILES	TROY signal inh	HIF-2a inh	TWEAK-Fn14 inh	CF NFkB block	Peg3 prom inh	KKLEB cytotox
N/C(=N\OC(=O)c1ccc(Cl)cc1Cl)c1ccc(Cl)cc1	67*	-53	71*	-16	-201	-10
CCc1nnc(NC(=O)CSc2nnc(CNC(=O)c3ccccc3F)n2C)s1	-8	-3	30	-5	11	-1
CCC(CO)Oc1cc(NCc2ccc(O)cc2)c2ncn(C(C)C)c2c1 (configuration not stated)	-7	2	-1	7	2	-3
Cc1cccc(N(Cc2ccccc2)C(=O)CCl)c1	-11	31	41	96*	59*	-107*
O=C(O)C(Cc1ccccc1-c1ccccc1)C(=O)O	-21	11	0	-2	6	2
CC(=O)c1cccc(Nc2nc(=O)c3cccnc3s2)c1	-24	-106	-28	13	-60	-13
CN(CC1CCCO1)S(=O)(=O)c1ccc(C(=O)Nc2nc(-c3ccccn3)cs2)cc1 (configuration not stated)	30	25	23	-21	54*	27
CC1CCCC(C)N1C(=O)Cn1c(=O)sc2ccccc21 (configuration not stated)	14	15	-13	-1	-10	-11
CC1=NN(C(=O)c2c(Br)cnn2C)C(O)(C(F)(F)F)C1 (configuration not stated)	-4	12	72*	-14	8	12
CCOc1ccccc1CNC(=O)C1CCN(C(=O)c2sccc2-n2cccc2)CC1	26	-21	64*	-7	-14	3
Cc1ccc(OCCC(=O)OCc2csc(CC(=O)Nc3ccccc3C)n2)cc1	1	14	-6	22	4	-8
CC1(C)Cc2ccccc2C(C(=O)c2ccccc2)=N1	1	27	10	13	5	0
COc1cccc(/C=C2\SC(=S)N(CCCC(=O)N3CCCCC3)C2=O)c1	-6	67*	-2	16	53*	-15
COc1ccc(/C=N/NS(=O)(=O)c2ccc(C)cc2)cc1OC(=O)c1ccc(C)cc1	6	-16	55*	10	10	1
COc1ccc(-c2cc(C3CCN(c4cc(Cl)nc(N)n4)CC3)[nH]n2)cc1	38	37	32	15	22	-7
O=C1CCCN1c1ccc(S(=O)(=O)Oc2ccc(Cl)cc2)cc1[N+](=O)[O-]	5	3	22	4	21	-7
Cc1cccc(C)c1NC(=O)C(c1ccccc1F)n1c(=O)c(-c2ccccc2)nc2ccccc21 (configuration not stated)	·	8	·	·	·	·
N=c1c(C(=O)NCCc2ccccc2)cc2c(=O)n3ccccc3nc2n1Cc1ccco1	29	-97	75*	-3	19	-3
Nc1c(-c2ccccc2)cnn1-c1ccc(C(=O)O)cc1	-29	-81	54*	6	-83	3
Cc1ccc2nc(NC(=O)c3cccs3)sc2c1	23	-82	78*	1	-47	-15
CC1(C)CC(=O)c2c(O)cc(OCC(=O)Nc3ccc(S(N)(=O)=O)cc3)cc2O1	12	15	20	0	13	11
O=C(CSc1ccc(-c2ccccn2)nn1)NC1CCCC1	-5	-4	-15	7	3	-12
Cc1nn(CCc2nn[nH]n2)c2nc(-c3ccccc3)cc(C(F)(F)F)c12	11	23	-4	1	14	12
O=[N+]([O-])c1ccc(NCCOc2ccccc2Cl)nc1	-34	-158	51*	-19	-78	7
